# Experimental data from PubChem BioAssay (NCI).
# Where “and” joins values, the source holds several entries; their conditions need not be identical. Identical values can stand only once. The panel holds about 83,000 compounds, 20% with a hit somewhere; the sample as a whole holds those more often.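 Treatment: one concentration, 48 hours, 96-well format. Scoring: percent growth, with anything below 10 considered active.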 Values without a mark were called inactive. Calls of active or inactive are those of the source.
# System: MDA-MB-468 breast
# Test: NCI-60 one-dose screen, 48 h (100 = growth as untreated, 0 = no growth, -100 = all killed)
# Details: 10 µM unless noted
# Procedure: Growth inhibition of the MDA-MB-468 human Breast tumor cell line is measured as a screen for anti-cancer activity. Cells are grown in 96 well plates and exposed to the test compound for 48 hours. Compounds are tested at a single concentration, which is 10^-5 M for most compounds. The reported endpoint is percent growth (GI% or GIPRCNT), where numbers from 0 - 100% represent growth inhibition, and numbers from -100% - 0 represent cell death. For example, a value of 40 represents 60% growth inhibition. A value of 0 means no net growth occurred over the course of the experiment. A value of -40 indicates 40% of cells at the beginning of the experiment died by the end of the experiment. A value of -100 means all cells are dead at the end of the experiment.
# NCI-60 Human Tumor Cell Lines Screen was performed using the standard one-dose NCI protocol, which is described in more detail at https://dtp.cancer.gov/discovery_development/nci-60/default.htm.
# Compounds with GIPRCNT values below 10 were considered active. Activity score was based on GIPRCNT using the following formula: […]
# Score is 0 for GIPRCNT values of 100 or above, 50 for GIPRCNT values of 0, and 100 for GIPRCNT values of -100.
row,SMILES,growth
1,C=C1[C@@H](C)[C@H]2[C@H](Cc3ccccc3)NC(=O)[C@]23[C@@H](O)/C=C/[C@@](C)(O)C(=O)[C@@H](C)C/C=C/[C@H]3[C@@H]1O,-39% (active)
2,O=C(/C=C/c1cccc(Br)c1)c1nc2ccccc2n1Cc1ccc(Br)cc1,-58.5% (active)
3,COc1ccccc1[As]=[As]c1ccccc1OC (stereo not given),-94.8% (active)
4,ClCCN(CCCl)c1ccc(OCc2ccccc2)cc1,58.3%
5,Cc1ccc(CNc2nc3ccc(OC/C(=C/F)CN)cc3o2)cn1,109%
6,CC[CH2][Sn]([Cl])([Cl])[CH2]CC.Oc1ccccc1C=NCCN=Cc1ccccc1O,-59.7% (active) and -33.9% (active)
7,ClCCN(CCCl)Cc1ccc(Nc2ccnc3cc(Cl)ccc23)cc1,-0.105% (active)
8,COc1cccc2c1c(C(=O)C(=O)Nc1cc(C)no1)cn2Cc1ccc(F)cc1,48.4%
9,CCC(CO)NC1CCCCC1 (stereo not given),73.6%
10,CC(=O)O[C@H](C[C@H](C(C)C)N(C)C(=O)[C@@H](NC(=O)[C@H]1CCCCN1C)C(C)C)c1nc(C(=O)N[C@@H](Cc2ccccc2)C[C@H](C)C(=O)O)c(C(C)C)s1,19.8%
11,COC(=O)[C@@H](C)C[C@H](Cc1ccc(F)cc1)NC(=O)c1csc([C@@H](C[C@H](C(C)C)N(C)C(=O)[C@@H](NC(=O)[C@H]2CCCCN2C)C2CC2)OC(C)=O)n1,22.5%
12,C/C(=C\c1ccn(-c2ccc(N)cc2F)n1)[C@@H]1C[C@@H]2O[C@]2(C)CCC[C@H](C)[C@H](O)[C@@H](C)C(=O)C(C)(C)[C@@H](O)CC(=O)O1,8.6% (active)
13,COC(=O)C12CC(NC(=O)c3csc([C@@H](C[C@H](C(C)C)N(C)C(=O)[C@@H](NC(=O)[C@H]4CCCCN4C)C(C)C)OC(C)=O)n3)(C1)C2,42.5%
14,CCOC(=O)/C(C#N)=C/c1ccc(N(CCCl)CCCl)cc1,64.2%
15,CC1=C(O)[C@@](C)(CCCCC[C@H](C)CCCCc2ccc(O)cc2)OOC1=O,113%
16,COc1cc2c(cc1OC)C13CCN4CC5=CCOC6CC(=O)N2C1C6C5CC43 (stereo not given),116% and 108%
17,CC(=O)O[C@@H]1C2=C(C)C3(CC3)[C@@](C)(O)C(=O)C2=C[C@@]1(C)CO,-54% (active)
18,CO[C@H]1[C@H](O[C@@H]2C[C@@H]3C/C=C/C(=O)O[C@@H](CO)C[C@H](O)[C@@H]4C[C@H](C)[C@H](C/C=C\C=C\[C@H](C)C[C@H](C2)O3)O4)O[C@@H](C)[C@H](O)[C@H]1O,-4.8% (active)
19,CC[C@H](C)[C@H](NC(=O)[C@H]1CCCCN1C)C(=O)N(C)[C@H](C[C@@H](OC(C)=O)c1cccc(C(=O)N[C@@H](Cc2ccccc2)C[C@H](C)C(=O)O)n1)C(C)C,31.2%
20,O=C(CCc1ccco1)NC1CCN(CC2(c3ccc(Cl)cc3)CCC2)CC1,-11.5% (active)

row,SMILES,growth
1,CC1=C(C=O)C2=C(C)C3(CC3)[C@@](C)(O)C(=O)C2=C1,-33.8% (active)
2,CC[C@]12C=CCN3CC[C@]4(C(=C(C(=O)OC)C1)Nc1cc(OC)c(OC(C)=O)cc14)[C@@H]32,50.3%
3,O=[P+](O)c1ccccc1,114%
4,CCCCn1cc(C(=O)/C(C#N)=C/c2cc3ccccc3nc2Cl)c2cc(OC)ccc21,104%
5,CC(C)(N)Cc1ccccc1,114%
6,CCn1c2ccccc2c2cc(C(=O)c3ccc(C)c4ccccc34)ccc21,25.4%
7,CCC(=O)OC1CCn2c1nc1c2C(=O)C(C)=C(N2CC2)C1=O (stereo not given),44.3%
8,O=[N+]([O-])CC(O)C(Cl)(Cl)Cl (stereo not given),102%
9,O=C(NCCCN1CC1)Nc1cccc2ccccc12,103% and 90.7%
10,CC(=O)C(N)Cc1ccccc1 (stereo not given),97%
11,OCCNC1CCCCC1,109%
12,COC(=O)C1=CCCN(C)C1,105% and 92.8%
13,CCC(C)(C)[C@H](NC(=O)[C@H]1CCCCN1C)C(=O)N(C)[C@H](C[C@@H](OC(C)=O)c1nc(C(=O)N[C@@H](Cc2ccccc2)C[C@H](C)C(=O)O)cs1)C(C)C,7.54% (active)
14,CC[C@]12C=CCN3CC[C@@]4(c5ccc(OC)cc5N(C)[C@H]4[C@@](O)(C(=O)OC)[C@@H]1OC(=O)CCC[P+](c1ccc(F)cc1)(c1ccc(F)cc1)c1ccc(F)cc1)[C@@H]32,-74.6% (active)
15,Cn1cc(C2=C(c3cn(C4CCN(Cc5ccccn5)CC4)c4ccccc34)C(=O)NC2=O)c2ccccc21,119%
16,c1cnc2[nH]cc(-c3csc(-c4cn(CCCCN5CCOCC5)c5ccccc45)n3)c2c1,35.1%
17,CCCCCCCCCCCCCCCCCC1OCC(COC(=O)O[C@@H](C(=O)O[C@H]2C[C@@]3(O)[C@@H](OC(=O)c4ccccc4)[C@@H]4[C@]5(OC(C)=O)CO[C@@H]5C[C@H](O)[C@@]4(C)C(=O)[C@H](OC(C)=O)C(=C2C)C3(C)C)[C@@H](NC(=O)c2ccccc2)c2ccccc2)O1 (stereo not given in full),3.29% (active)
18,Cc1cc(C)cc(Nc2nc3c(s2)CC[C@@]2(C)C3=CC[C@@H]3[C@@H]2CC[C@]2(C)C(=O)CC[C@@H]32)c1,57.9%
19,CC1(C)N=C(N)N=C(N)N1c1ccc(CCCCc2ccc(S(=O)(=O)F)cc2)c(Cl)c1,7.5% (active)
20,COC(=O)[C@@H](C)C[C@H](Cc1ccccc1)NC(=O)c1csc([C@@H](C[C@H](C(C)C)N(C)C(=O)[C@@H](NC(=O)[C@H]2CCCCN2C)C2CCCCC2)OC(C)=O)n1,-8.49% (active)
